Our source for the z-score and composite z-score values is PubChem BioAssay.

The source made the active and inactive calls.

A short description of experiment [1]: optical density shifts of acrAB sulA E. coli – strain DRC41, OD650, 48 h, E. coli filamentation inducer project, primary screen (AID 1152).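 Note: E. coli MC1000 strain DRC41 lacking acrAB efflux pump and sulA.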 The following applies: higher = more signal, called active from +8 up or from −8 down.
Experiment [2] in a line: probe aLefty1 binding on compound microarray – biochemical, small-molecule microarray, 635/667 nm fluorescence, primary screen (AID 1153).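 Note: score merges spot fluorescence with signal-to-noise ratio from the scanned slide images.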 The settings on record: higher = more signal.
Experiment [3] can be described thus: plasmodial surface anion channel blockers, osmotic lysis – cell-based, P. falciparum Indochina, OD700, 1 h, primary screen (AID 1154). The following applies: P. falciparum Indochina infected RBC osmotic lysis, higher = more signal, called active from +8 up or from −8 down.
A short description of experiment [4]: plasmodial surface anion channel blockers, osmotic lysis – cell-based, P. falciparum Indochina, OD700, 2 h, primary screen (AID 1155).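 Note: lysis reports solute entry through the parasite surface anion channel PSAC.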 The following applies: P. falciparum Indochina infected erythrocytes, higher = more signal, called active from +8 up or from −8 down.
Experiment [5] can be described thus: changes in parasitized red cell lysis, either direction – P. falciparum Indochina, OD700, 3 h, PSAC antagonist project, primary screen (AID 1156). The settings on record: P. falciparum-infected erythrocytes, osmotic lysis, higher = more signal, called active from +8 up or from −8 down.
A short description of experiment [6]: plasmodial surface anion channel blockers, osmotic lysis – cell-based, P. falciparum Indochina, OD700, 18 h, primary screen (AID 1157). The settings on record: P. falciparum Indochina infected erythrocytes, osmotic lysis OD700, 18 h; higher = more signal, called active from +8 up or from −8 down.
Experiment [7] is described as follows: S6 kinase pathway phospho-S6 level changes – cell-based, A549, cytoblot, luminescence, serum-stimulated, primary screen (AID 1158).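 Note: serum-stimulated A549 lung adenocarcinoma cells; signal is phosphorylated S6 detected by cytoblot immunostaining with HRP secondary.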 The following applies: 5 h, higher = more signal.
The target in experiment [8] is NADPH oxidase 2 (Homo sapiens) (UniProt P04839). Description: compounds shifting NOX2 Amplex Red fluorescence – cell-based, HEK293-NOX2, PMA-stimulated, NOX inhibitor project, primary screen (AID 1159). Note: test concentration not given here. The following applies: 45 min, higher = more signal, called active from +8 up or from −8 down.
The target in experiment [9] is NADPH oxidase 4 (Homo sapiens) (UniProt Q9NPH5). Description: compounds shifting NOX4 Amplex Red fluorescence – cell-based, HEK293-NOX4, tetracycline-induced, NOX inhibitor project, primary screen (AID 1160). The settings on record: HEK293-NOX4, Amplex Red H2O2 fluorescence, 45 min; higher = more signal, called active from +8 up or from −8 down.
The target in experiment [10] is NADPH oxidase 5 (Homo sapiens) (UniProt Q96PH1). Kind of experiment: compounds shifting NOX5 Amplex Red fluorescence – cell-based, HEK293-NOX5, NOX inhibitor project, primary screen (AID 1161). The following applies: HEK293-NOX5, ionomycin, 45 min, higher = more signal.
The nature of experiment [11]: compound effects on lung adenocarcinoma cell viability – A549, calcein-AM fluorescence, 48 h, basal, profiling panel (AID 1162). Note: test concentration not given here. The following applies: higher = more signal.
Experiment [12] is described as follows: compound effects on differentiated 3T3-L1 adipocyte viability – cell-based, 3T3-L1 adipocytes, calcein-AM fluorescence, 48 h, basal, profiling panel (AID 1163). Note: test concentration not given here. The following applies: 3T3-L1 adipocytes viability, higher = more signal.
Experiment [13] in a line: compound effects on hepatocellular carcinoma cell viability – HepG2, calcein-AM fluorescence, 48 h, basal, profiling panel (AID 1164). Note: test concentration not given here. The settings on record: higher = more signal.
Experiment [14] is described as follows: compound effects on multiple myeloma cell viability – MM1S, calcein-AM fluorescence, 48 h, basal, profiling panel (AID 1165).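 Note: viability of MM1S multiple myeloma cells under basal unstimulated conditions; test concentration not given here.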 The settings on record: higher = more signal.
Experiment [15] in a line: calcein-AM signal in unstimulated myeloma cells – cell-based, calcein-AM fluorescence, 48 h, PK04 Diversity Set, profiling panel (AID 1166).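 Note: cells grown under basal conditions without added stimulus; test concentration not given here.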 The following applies: RPMI8226 myeloma viability, higher = more signal.
Experiment [16] in a line: JC-1 mitochondrial signal, unstimulated HepG2 cells – cell-based, JC-1 fluorescence, 24 h, 100 nL compound, profiling panel (AID 1167). Note: test concentration not given here. The settings on record: HepG2 mitochondrial potential, higher = more signal.
A short description of experiment [17]: JC-1 mitochondrial signal, unstimulated adipocytes – cell-based, JC-1 fluorescence, 3T3-L1 adipocytes, 24 h, 100 nL compound, profiling panel (AID 1168). Note: test concentration not given here. The settings on record: JC-1 mitochondrial fluorescence, higher = more signal, called active from +8 up or from −8 down.
Experiment [18] can be described thus: JC-1 mitochondrial signal, unstimulated myeloma cells – cell-based, JC-1 fluorescence, RPMI8226, 24 h, 100 nL compound, profiling panel (AID 1169). Note: test concentration not given here. The settings on record: JC-1 mitochondrial potential fluorescence, higher = more signal.
Experiment [19] in a line: JC-1 mitochondrial signal, unstimulated MM1S myeloma – cell-based, JC-1 fluorescence, 24 h, 100 nL compound, profiling panel (AID 1170). Note: test concentration not given here. The following applies: MM1S mitochondrial potential, higher = more signal.
A short description of experiment [20]: resazurin metabolic signal in A549 cells – cell-based, resazurin fluorescence, 24 h, PK04 Diversity Set, profiling panel (AID 1171). Note: test concentration not given here. The following applies: A549 viability, higher = more signal, called active from +8 up or from −8 down. (In general: Alamar Blue is a resazurin reagent that responds to reducing activity.)

Sequence of NADPH oxidase 2 (Homo sapiens) (P04839 whole entry, looked up): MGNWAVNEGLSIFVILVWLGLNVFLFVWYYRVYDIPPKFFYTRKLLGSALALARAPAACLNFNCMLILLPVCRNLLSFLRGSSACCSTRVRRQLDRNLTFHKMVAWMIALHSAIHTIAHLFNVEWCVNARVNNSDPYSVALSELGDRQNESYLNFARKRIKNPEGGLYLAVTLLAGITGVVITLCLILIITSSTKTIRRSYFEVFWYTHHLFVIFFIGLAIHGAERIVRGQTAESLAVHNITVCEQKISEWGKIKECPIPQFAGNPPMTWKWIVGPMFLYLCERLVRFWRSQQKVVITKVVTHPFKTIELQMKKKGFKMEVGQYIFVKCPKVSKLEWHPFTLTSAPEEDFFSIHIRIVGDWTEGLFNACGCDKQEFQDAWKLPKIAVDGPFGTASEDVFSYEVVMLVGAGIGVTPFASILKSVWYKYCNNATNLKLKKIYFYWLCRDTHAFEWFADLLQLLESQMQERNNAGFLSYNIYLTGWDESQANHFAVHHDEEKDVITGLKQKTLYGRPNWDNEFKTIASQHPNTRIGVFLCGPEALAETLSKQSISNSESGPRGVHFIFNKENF
Sequence of NADPH oxidase 5 (Homo sapiens) (Q96PH1 whole entry, looked up): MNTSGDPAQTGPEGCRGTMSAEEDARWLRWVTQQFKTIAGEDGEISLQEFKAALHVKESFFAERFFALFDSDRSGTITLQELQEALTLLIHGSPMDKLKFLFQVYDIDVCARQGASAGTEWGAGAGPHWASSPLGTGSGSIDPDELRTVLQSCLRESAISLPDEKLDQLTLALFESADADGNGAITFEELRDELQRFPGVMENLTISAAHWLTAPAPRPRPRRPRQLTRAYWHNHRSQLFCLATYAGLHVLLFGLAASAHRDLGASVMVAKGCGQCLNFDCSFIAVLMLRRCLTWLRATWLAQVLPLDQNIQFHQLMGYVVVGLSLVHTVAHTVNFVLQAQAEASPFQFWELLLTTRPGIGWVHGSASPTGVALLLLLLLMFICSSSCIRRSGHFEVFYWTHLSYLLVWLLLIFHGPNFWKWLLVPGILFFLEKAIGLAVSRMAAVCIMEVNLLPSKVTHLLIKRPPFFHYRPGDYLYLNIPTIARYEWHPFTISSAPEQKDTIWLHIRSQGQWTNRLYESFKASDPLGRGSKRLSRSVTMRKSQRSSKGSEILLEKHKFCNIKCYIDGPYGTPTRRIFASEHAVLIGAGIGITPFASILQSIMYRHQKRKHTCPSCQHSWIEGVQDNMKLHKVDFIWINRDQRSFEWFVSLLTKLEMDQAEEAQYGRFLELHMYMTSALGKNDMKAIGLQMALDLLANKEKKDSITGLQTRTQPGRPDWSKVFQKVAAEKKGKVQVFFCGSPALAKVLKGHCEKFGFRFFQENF
Sequence of NADPH oxidase 4 (Homo sapiens) (Q9NPH5 whole entry, looked up): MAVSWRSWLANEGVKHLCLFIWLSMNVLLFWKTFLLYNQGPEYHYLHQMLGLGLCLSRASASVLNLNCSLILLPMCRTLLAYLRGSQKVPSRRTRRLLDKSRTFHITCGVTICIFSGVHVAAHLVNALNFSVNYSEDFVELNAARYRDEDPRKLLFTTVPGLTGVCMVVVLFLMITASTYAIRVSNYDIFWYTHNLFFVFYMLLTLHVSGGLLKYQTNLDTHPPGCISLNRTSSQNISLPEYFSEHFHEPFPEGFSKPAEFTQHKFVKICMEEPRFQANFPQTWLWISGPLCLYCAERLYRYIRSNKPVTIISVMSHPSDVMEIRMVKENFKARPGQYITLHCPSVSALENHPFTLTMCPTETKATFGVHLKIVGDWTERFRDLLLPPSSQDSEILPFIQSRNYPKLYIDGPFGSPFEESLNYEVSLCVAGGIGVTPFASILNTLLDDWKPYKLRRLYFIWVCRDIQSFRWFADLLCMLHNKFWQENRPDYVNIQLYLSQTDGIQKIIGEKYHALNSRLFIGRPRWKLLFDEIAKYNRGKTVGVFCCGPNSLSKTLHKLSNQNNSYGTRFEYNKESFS

Consider `CN(C)CCCCNC(=O)[C@H]1C[C@H]2C(=O)N[C@@H](CCCCN(C)C)C(=O)N2[C@H]1c1cccc(OCCO)c1`, for which the z-score in [1] was 0.357 (inactive); in [3], 0.72 (inactive); in experiment [4] it was -0.0174 (inactive); in [5] it was -0.71 (inactive); in experiment [6], -0.0919 (inactive); in [7], -0.518. For the same molecule, the z-score in experiment [8] is 0.731 (inactive); in experiment [9], 0.756 (inactive); in experiment [10] it was -0.151; in experiment [11], -0.317; in [12] it was 0.0593; in experiment [13], -0.269. Moreover, the z-score is -0.0355 in [14]; 0.495 in experiment [15]; 0.13 in experiment [16]; 0.429 (inactive) in experiment [17]; 0.426 in [18]; 0.23 in experiment [19]. In addition, in [20], the z-score is 0.471 (inactive). The composite z-score in experiment [2] is -0.546.
For `C=C[C@@H](C)[C@H](OC(=O)Nc1ccc(SC)cc1)c1ccc(OCCO)cc1`, the z-score is -0.605 (inactive) in [1]; 27.9 (active) in experiment [3]; 12 (active) in [4]; 3.4 (inactive) in experiment [5]; 1.75 (inactive) in experiment [6]; 2.17 in experiment [7]. The z-score in experiment [8] is -0.329 (inactive); in experiment [9] it was -0.14 (inactive); in [10], -0.18; in experiment [11], -0.848; in experiment [12] it was 0.54; in experiment [13] it was 0.0237. Also, the z-score is 0.191 in experiment [14]; 0.794 in experiment [15]; -0.692 in experiment [16]; 0.396 (inactive) in experiment [17]; 0.917 in [18]; -1.13 in experiment [19]. Besides, the z-score in experiment [20] was -0.0363 (inactive). For the same molecule, the composite z-score in experiment [2] is -0.33.
`CN1C(=O)[C@@]2(CCS(=O)(=O)c3ccccc3)N=C(c3ccc(OCCCO)cc3)O[C@H]2c2ccccc21`: the z-score in experiment [1] was 0.583 (inactive); in experiment [3], 30.1 (active); in [4] it was 23.3 (active); in experiment [5], 0.141 (inactive); in [6], 0.914 (inactive); in experiment [7], 0.836. For the same molecule, the z-score was -2.59 (inactive) in experiment [8]; 0.479 (inactive) in experiment [9]; -0.917 in experiment [10]; 0.524 in experiment [11]; 1.1 in experiment [12]; -0.0319 in [13]. The z-score was -0.624 in [14]; -0.517 in experiment [15]; 0.214 in experiment [16]; 0.426 (inactive) in experiment [17]; -0.776 in experiment [18]; 0.111 in experiment [19]. For the same molecule, the z-score in experiment [20] is -0.254 (inactive). The molecule also came in with a composite z-score in experiment [2] of -0.0003.
Regarding `CCOC(=O)C[C@H]1[C@H](OC(=O)c2ccc(C(=O)c3ccccc3)cc2)[C@@H](NC(=O)c2ccc3ccccc3c2)c2cc(OCCCO)ccc2N1C(=O)c1ccccc1`, the z-score was -0.558 (inactive) in experiment [1]; 0.137 (inactive) in [3]; -0.0012 (inactive) in [4]; -0.97 (inactive) in experiment [5]; 0.189 (inactive) in [6]; -0.357 in experiment [7]. In addition, the z-score was 0.311 (inactive) in experiment [8]; 0.945 (inactive) in experiment [9]; 1.06 in experiment [10]; -0.0566 in experiment [11]; 0.202 in [12]; -0.458 in experiment [13]. The z-score was 0.0736 in [14]; -0.602 in experiment [15]; -0.245 in experiment [16]; -1.1 (inactive) in experiment [17]; 0.314 in experiment [18]; 0.184 in [19]. The z-score in experiment [20] was -0.412 (inactive). This molecule had a composite z-score in experiment [2] of -0.0134.
